# Test results published in ChEMBL document CHEMBL4649984, “CBP30, a selective CBP/p300 bromodomain inhibitor, suppresses human Th17 responses” (Proc Natl Acad Sci U S A, 2015).
# Several values for one entry are separate records, joined by “and”; a condition that tells them apart may be missing. Equal values may be shown once.
# How the values were obtained:
# [1] = target: Bromodomain-containing protein 4 (Homo sapiens) (UniProt O60885); conditions: Compound concentration 10.0 uM, Protein concentration 2.0 uM
# [2] = target: T1, Transcription intermediary factor 1-alpha (Homo sapiens) (UniProt O15164); conditions: Compound concentration 10.0 uM, Protein concentration 2.0 uM
# T1 sequence (whole entry): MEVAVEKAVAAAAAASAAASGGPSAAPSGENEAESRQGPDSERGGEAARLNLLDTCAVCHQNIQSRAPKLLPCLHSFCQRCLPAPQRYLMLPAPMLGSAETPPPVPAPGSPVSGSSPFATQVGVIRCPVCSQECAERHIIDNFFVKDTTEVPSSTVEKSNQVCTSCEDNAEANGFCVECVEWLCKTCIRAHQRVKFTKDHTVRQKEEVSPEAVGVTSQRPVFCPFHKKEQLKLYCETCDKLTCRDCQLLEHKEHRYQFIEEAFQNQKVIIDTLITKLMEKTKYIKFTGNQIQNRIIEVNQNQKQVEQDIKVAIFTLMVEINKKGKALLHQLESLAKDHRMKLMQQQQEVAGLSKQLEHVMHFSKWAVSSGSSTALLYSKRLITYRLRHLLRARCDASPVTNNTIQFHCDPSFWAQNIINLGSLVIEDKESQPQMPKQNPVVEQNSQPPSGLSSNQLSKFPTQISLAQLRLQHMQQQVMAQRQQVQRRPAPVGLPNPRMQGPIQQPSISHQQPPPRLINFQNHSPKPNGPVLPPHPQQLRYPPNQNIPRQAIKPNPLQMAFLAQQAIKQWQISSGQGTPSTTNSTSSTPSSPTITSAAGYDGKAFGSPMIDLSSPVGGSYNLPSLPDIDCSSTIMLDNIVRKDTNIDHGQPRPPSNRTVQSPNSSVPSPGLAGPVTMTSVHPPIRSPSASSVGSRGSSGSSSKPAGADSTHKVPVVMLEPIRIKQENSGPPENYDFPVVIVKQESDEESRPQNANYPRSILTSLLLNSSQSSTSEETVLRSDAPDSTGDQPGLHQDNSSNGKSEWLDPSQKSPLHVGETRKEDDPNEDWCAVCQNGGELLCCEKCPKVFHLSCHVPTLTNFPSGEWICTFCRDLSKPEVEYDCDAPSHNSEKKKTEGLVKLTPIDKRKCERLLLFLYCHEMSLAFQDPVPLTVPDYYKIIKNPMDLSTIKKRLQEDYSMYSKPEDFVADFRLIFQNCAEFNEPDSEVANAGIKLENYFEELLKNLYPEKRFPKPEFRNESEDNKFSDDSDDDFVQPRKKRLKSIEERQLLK
compound,measurement,setting,value
COc1ccc(CCc2nc3cc(-c4c(C)noc4C)ccc3n2C[C@H](C)N2CCOCC2)cc1Cl,ΔTm,[1],1.65 °C and 2.75 °C
same,ΔTm,[2],0.88 °C
